Assay results published in the supplement of paper PMC8728848.
Shown is part of a subset that was picked to be rich in the strongest signals.

Assays:
Test in all cases: glycan array binding signal (z-score within array); higher = stronger binding
Conditions in all cases: glycan notation: IUPAC condensed, linker removed
[1] = target: Gal3S(b1-3)[Fuc(a1-4)]GlcNAc
Method in brief: (§1)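 The binding signal is a Z-score computed within each array and averaged over linkers. Arrays of the same protein sequence at different concentrations or buffers were also averaged together. Data originate from 3228 arrays in the Consortium for Functional Glycomics database, kept only where the protein sequence was available.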

[2] = target: Gal6P(b1-4)GlcNAc
Method in brief: as §1

[3] = target: GalNAc(a1-3)Gal
Method in brief: as §1

[4] = target: GalNAc(a1-3)GalNAc
Method in brief: as §1

[5] = target: GalNAc(b1-4)GlcNAc
Method in brief: as §1

[6] = target: GlcNAc(a1-4)Gal(b1-4)GlcNAc(b1-3)Gal(b1-4)GlcNAc(b1-3)Gal(b1-4)GlcNAc
Method in brief: as §1

[7] = target: GlcNAc(b1-3)Gal(b1-4)GlcNAc(b1-2)[GlcNAc(b1-3)Gal(b1-4)GlcNAc(b1-6)]Man(a1-6)[GlcNAc(b1-3)Gal(b1-4)GlcNAc(b1-2)Man(a1-3)]Man(b1-4)GlcNAc(b1-4)GlcNAc
Method in brief: as §1

[8] = target: GlcNAc(b1-3)Gal(b1-4)GlcNAc(b1-3)Gal(b1-4)GlcNAc
Method in brief: as §1

[9] = target: GlcNAc(b1-3)Gal(b1-4)GlcNAc(b1-3)Gal(b1-4)GlcNAc(b1-3)Gal(b1-4)GlcNAc(b1-2)Man(a1-3)[GlcNAc(b1-3)Gal(b1-4)GlcNAc(b1-3)Gal(b1-4)GlcNAc(b1-3)Gal(b1-4)GlcNAc(b1-2)Man(a1-6)]Man(b1-4)GlcNAc(b1-4)[Fuc(a1-6)]GlcNAc
Method in brief: as §1

[10] = target: GlcNAc(b1-3)Gal(b1-4)GlcNAc(b1-3)[GlcNAc(b1-3)Gal(b1-4)GlcNAc(b1-3)]GalNAc
Method in brief: as §1

[11] = target: GlcNAc(b1-3)[GlcNAc(b1-4)][GlcNAc(b1-6)]GlcNAc
Method in brief: as §1

[12] = target: GlcNAc(b1-3)[GlcNAc(b1-6)]GalNAc
Method in brief: as §1

[13] = target: GlcNAc(b1-4)GlcNAc(b1-4)GlcNAc
Method in brief: as §1

[14] = target: Kdn(a2-3)Gal(b1-3)GlcNAc
Method in brief: as §1

[15] = target: Man(a1-2)Man(a1-2)Man(a1-3)Man
Method in brief: as §1

[16] = target: Man(a1-2)Man(a1-2)Man(a1-6)[Man(a1-3)]Man
Method in brief: as §1

[17] = target: Man(a1-2)Man(a1-3)Man
Method in brief: as §1

[18] = target: Man(a1-2)Man(a1-3)[Man(a1-2)Man(a1-6)]Man
Method in brief: as §1

[19] = target: Man(a1-2)Man(a1-3)[Man(a1-2)Man(a1-6)]Man(a1-6)[Man(a1-2)Man(a1-2)Man(a1-3)]Man
Method in brief: as §1

[20] = target: Man(a1-2)Man(a1-6)[Man(a1-3)]Man(a1-6)[Man(a1-2)Man(a1-2)Man(a1-3)]Man(b1-4)GlcNAc(b1-4)GlcNAc
Method in brief: as §1

[21] = target: Man(a1-3)[Man(a1-6)]Man
Method in brief: as §1

[22] = target: Man(a1-3)[Man(a1-6)]Man(a1-6)[Man(a1-2)Man(a1-3)]Man(b1-4)GlcNAc(b1-4)GlcNAc
Method in brief: as §1

[23] = target: Neu5Ac(a2-3)Gal(b1-3)GalNAc(b1-4)Gal(b1-4)Glc
Method in brief: as §1

[24] = target: Neu5Ac(a2-3)Gal(b1-3)GlcNAc6S
Method in brief: as §1

[25] = target: Neu5Ac(a2-3)Gal(b1-3)[GlcNAc(b1-6)]GalNAc
Method in brief: as §1

[26] = target: Neu5Ac(a2-3)Gal(b1-3)[Neu5Ac(a2-6)]GalNAc
Method in brief: as §1

[27] = target: Neu5Ac(a2-3)Gal(b1-4)GlcNAc(b1-2)Man(a1-3)[GlcNAc(b1-4)][Neu5Ac(a2-3)Gal(b1-4)GlcNAc(b1-2)Man(a1-6)]Man(b1-4)GlcNAc(b1-4)GlcNAc
Method in brief: as §1

[28] = target: Neu5Ac(a2-3)Gal(b1-4)GlcNAc(b1-3)Gal(b1-3)GlcNAc
Method in brief: as §1

[29] = target: Neu5Ac(a2-3)Gal(b1-4)GlcNAc(b1-3)Gal(b1-4)GlcNAc(b1-3)Gal(b1-4)GlcNAc(b1-2)Man(a1-3)[Neu5Ac(a2-3)Gal(b1-4)GlcNAc(b1-3)Gal(b1-4)GlcNAc(b1-3)Gal(b1-4)GlcNAc(b1-2)Man(a1-6)]GalNAc
Method in brief: as §1

[30] = target: Neu5Ac(a2-3)Gal(b1-4)[Fuc(a1-3)]GlcNAc(b1-6)[Gal(b1-3)]GalNAc
Method in brief: as §1

B1: Mincle (Bos taurus) (protein)
chain: MNSSTSPASQTERRCFSFQLFSWAIAGTSILLLSACFITRCVVTYSIFQLCDEKKFQPPGDSMELSCYNDGSGSVKNCCPLKWFHFQSSCYLFSPDTMSWRASLKNCSSMGAHLVVINTQEEQEFLYYTKPRKKEFYIGLTDQVTEGQWQWVDGTPFTKSLSFWDAGEPNNLVIVEDCATIRDSSNPRQNWNDVPCFFNMFRVCEMPERKI
With B1 the “glycan array binding signal (z-score)” value [1] was 3.35, the “glycan array binding signal (z-score)” value [2] was -0.035 and the “glycan array binding signal (z-score)” value [3] was -1.18. The “glycan array binding signal (z-score)” value [4] was 0.166, the “glycan array binding signal (z-score)” value [5] was -0.149 and the “glycan array binding signal (z-score)” value [6] was 0.104. For the same binder, the “glycan array binding signal (z-score)” value [7] was 1.42, the “glycan array binding signal (z-score)” value [8] was -0.57 and the “glycan array binding signal (z-score)” value [9] was -0.142. The “glycan array binding signal (z-score)” value [10] was 0.084, the “glycan array binding signal (z-score)” value [11] was 5.17 and the “glycan array binding signal (z-score)” value [12] was 0.888. The “glycan array binding signal (z-score)” value [13] was -0.899, the “glycan array binding signal (z-score)” value [14] was 0.033 and the “glycan array binding signal (z-score)” value [15] was 6.56. The “glycan array binding signal (z-score)” value [16] was 4.79, the “glycan array binding signal (z-score)” value [17] was 3.01 and the “glycan array binding signal (z-score)” value [18] was 7.29. The “glycan array binding signal (z-score)” value [19] was 3.54, the “glycan array binding signal (z-score)” value [20] was 0.474 and the “glycan array binding signal (z-score)” value [21] was 6.16. The “glycan array binding signal (z-score)” value [22] was 3.43, the “glycan array binding signal (z-score)” value [23] was -1.13 and the “glycan array binding signal (z-score)” value [24] was 1.11. The “glycan array binding signal (z-score)” value [25] was -0.595, the “glycan array binding signal (z-score)” value [26] was -0.943 and the “glycan array binding signal (z-score)” value [27] was 0.061. For the same binder, the “glycan array binding signal (z-score)” value [28] was 0.02, the “glycan array binding signal (z-score)” value [29] was 4.3 and the “glycan array binding signal (z-score)” value [30] was 0.16.
